Laboratory results published in the supplement of paper PMC11417369.
± gives the standard deviation of the averaged measurements. In all, about 25,000 sequences were measured (“ln(normalized median fluorescence intensity)”: median about 10, highest 2% from about 12 on). For the sample, the highest values were picked, then their nearest neighbours and some sequences at random.

System: PfAP2-G AP2 domain (GST-tagged)
Test: gcPBM binding intensity (ln(normalized median fluorescence intensity)); higher = stronger DNA binding
Method in brief: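 Plasmodium falciparum DNA-binding domains carrying a GST tag were expressed in E. coli and applied for 1 h, at about 25 μg on average, to an Agilent 4 × 180k array. The array held primer-extended double-stranded 36-bp intergenic genomic probes together with negative controls, and binding took place in 1× PBS with 1% milk, 0.2 mg/ml BSA, 0.5% salmon testes DNA and 0.03% Triton X-100. An Alexa488 anti-GST antibody detected bound protein, and the array was scanned at 488 nm. Binding intensity is taken as the highest Masliner-normalised natural-log median intensity across replicate spots of either probe orientation.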

Row | Sequence | gcPBM binding intensity (ln)
1 | TATATTTATTCCTGTTGTACTTTATATTATTTTTTT [XGTACX_site1415] | 11.3 ± 0.6
2 | TTATAAATAAAAAATACACACATATATTTATTTATA [CACACA_site6242] | 9.77 ± 0.028
3 | ACCATTTGTACTTACGCACACATAAAATATATATAT [CACACA_site1545] | 11.5 ± 1
4 | AAAAATAAATATATATGTACACATATGTATACAATA [XGTACX_site4692] | 11.6 ± 0.97
5 | ATATTTATATATAGTAGTACTTTCAATAATTTAAAT [XGTACX_site7276] | 11.4 ± 0.84
6 | TTTATTTTTCATTGGGGTACACAAGTTTATTTTTGA [XGTACX_site4262] | 11.7 ± 0.86
7 | AGCGTATTATACTGACGTACATTTTATGTAACTCCA [XGTACX_site2715] | 11.4 ± 1.1
8 | TTTATTTTTCCATATGCACACACACCGTATATATAA [CACACA_site8293] | 10.3 ± 0.16
9 | AATAAATATAAAAATGCACACACACTAATAAAAAAA [CACACA_site8201] | 10.2 ± 0.13
10 | TTTTTTTTTTTAAAATGTACACGTAATTACATATAT [XGTACX_site752] | 11.4 ± 0.95
11 | AATTAGATGGATAAATGTACATAATGTGAATATATT [XGTACX_site86] | 11 ± 0.4
12 | AATAGTAAAAGATATACACACACCAAAAAATATAAT [CACACA_site5293] | 10.2 ± 0.12
13 | ATAGTTATTTTATAGCGTACACAATAAATATATAAA [XGTACX_site4445] | 11.7 ± 1.1
14 | TTTTTTTTATTAGTGTGTACGCATTTATTTATACAT [XGTACX_site1599] | 11.7 ± 0.88
15 | ATATATTTTCAAAAAAGTAAATCAAAATAAATATAT [TGCATGCA_negctrl_site319] | 9.84 ± 0.085
16 | TTCTGTGTGTATTGGCGTACAATTATTTTGCCTACA [XGTACX_site205] | 11.7 ± 0.83
17 | GTTTGGTGGTGTTTTGGTACGTACGGGGGTGTATGT [XGTACX_site1211] | 11.7 ± 0.85
18 | TATTTTATATGATAGGTGCATTTTTTTTTTTTTTTT [GTGCAC_site9757] | 10.4 ± 0.48
19 | AATGTACAAATACGTACACACATATTTATATTTATA [CACACA_site6833] | 11.6 ± 0.99
20 | GAAAAAAGAAAAAAAAGTACACACATGTATATTAAT [XGTACX_site5265] | 11.5 ± 0.91
21 | ATGTGTATATATTATTGTACATATATATATATATAT [XGTACX_site4627] | 11.2 ± 0.82
22 | GGTTCATTAAAGTGTACACATAAATACCGTAACATT [CACACA_site6002] | 11.9 ± 1
23 | CCTTTATAAAAAAGTAGTACACAATGAATTTATAAT [XGTACX_site5523] | 11.8 ± 1
24 | AAAAAAAAAAAAAAAAGTACAAGCATTGCGTTTTAA [XGTACX_site6075] | 11.5 ± 0.83
25 | TAGTAGTTATCATTAACATGCAATAATATTATTTAA [TGCATGCA_site178] | 9.635 ± 0.035
